Here are results for 27 compounds from PubChem BioAssay (Tox21).

Experiment [1] in a line: qHTS assay to identify aromatase inhibitors - cell viability counter screen (AID 743084).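 Note: cells stimulated with testosterone during compound exposure; nearly all actives have a fitted effect of over 55% in size.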 Note: potency is the fitted concentration of half-maximal effect.
Experiment [2] addresses Aryl hydrocarbon receptor (Homo sapiens) (UniProt P35869). Put plainly: qHTS assay to identify small molecule that activate the aryl hydrocarbon receptor (AhR) signaling pathway (AID 743085).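 For activation: HG2L7.5c1 human HepG2 liver cells with stably integrated DRE-driven firefly reporter; series mostly up to about 70 µM.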 Note: nearly all actives have a fitted effect of over 15% in size. Note: potency is the fitted concentration of half-maximal effect. In short, it runs like this:
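AhR agonist activity is inferred from enhanced light output of a DRE-controlled firefly luciferase reporter in HepG2 cells, measured with ONE-Glo following 24 h treatment at 37C.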
On the technique in general: qHTS replaces the single test concentration by a dilution series.

Experiment [3] can be described thus: qHTS assay to identify small molecule that activate the aryl hydrocarbon receptor (AhR) signaling pathway - cell viability counter screen (AID 743086).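 Note: HepG2 liver cells carrying the AhR DRE luciferase reporter; series mostly up to about 70 µM; nearly all actives have a fitted effect of over 45% in size.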 In short, it runs like this: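 HepG2-AhR-luc (HG2L7.5c1) cells, 4000/well, treated 24 h at 37 C with compound; viability measured as CellTiter-Fluor fluorescence after 30 min in the same wells as the luciferase read.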

In experiment [4] the target is Peroxisome proliferator-activated receptor gamma (Homo sapiens) (UniProt P37231). Briefly: qHTS assay to identify small molecule agonists of the peroxisome proliferator-activated receptor gamma (PPARg) signaling pathway (AID 743094; active = well fitted activation curve with a large enough effect in the signal ratio in the repeat runs, not every such curve was filed as active; the % refers to the signal ratio; note: potency is the fitted concentration of half-maximal effect). In short, it runs like this:
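Beta-lactamase FRET fluorescence was the read-out after a 1 h room-temperature substrate step, following 17 h compound treatment at 37C of HEK293H cells expressing a UAS-driven bla reporter responsive to PPARg.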

Experiment [5] is described as follows: qHTS assay to identify small molecule antagonists of the peroxisome proliferator-activated receptor gamma (PPARg) signaling pathway - cell viability counter screen (AID 743194). Note: nearly all actives have a fitted effect of over 55% in size. Note: potency is the fitted concentration of half-maximal effect. In a few lines: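 Cytotoxicity counter screen in PPARg-bla HEK293H cells, same wells as reporter assay. Compounds plus 50 nM rosiglitazone (final) for 17 h at 37 C, then viability read by CellTiter-Glo luminescence.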

Experiment [6] can be described thus: qHTS assay for small molecule agonists of the antioxidant response element (ARE) signaling pathway - cell viability counter screen (AID 743203; calls by dose curve; note: nearly all actives have a fitted effect of over 55% in size). In a few lines:
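HepG2 cells carrying ARE-driven beta-lactamase; 2,000 cells/well; 5 hrs plating; compound pinned from DMSO; 16 hrs 37C/5% CO2; CellTiter-Glo added; 30 min RT; luminescence.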

Experiment [7] can be described thus: qHTS assay for small molecule activators of the heat shock response signaling pathway - cell viability counter screen (AID 743209). Note: nearly all actives have a fitted effect of over 50% in size. In a few lines: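 Luminescence from CellTiter-Glo, added after the beta-lactamase FRET read, gave the viability signal. Cells were HSE-bla HeLa treated with DMSO-dissolved compounds for 5 h at 37 C following overnight plating.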

Experiment [8] can be described thus: qHTS assay for small molecule activators of the heat shock response signaling pathway (AID 743210; active = well fitted activation curve with a large enough effect in the signal ratio in the repeat runs, with a control signal flat, not every such curve was filed as active; the % refers to the signal ratio; note: series mostly up to about 63 µM). In short, it runs like this:
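HSE-bla HeLa cells (beta-lactamase reporter under heat shock response elements), plated overnight, then exposed to compounds 5 h at 37 C; LiveBLAzer B/G FRET substrate added, 2.5 h at room temperature, fluorescence intensity read.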

Experiment [9] in a line: qHTS assay for small molecule agonists of the antioxidant response element (ARE) signaling pathway (AID 743202; active = well fitted activation curve with a large enough effect in the signal ratio in the repeat runs, not every such curve was filed as active; the % refers to the signal ratio; note: potency is the fitted concentration of half-maximal effect). In a few lines:
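ARE-bla HepG2 cells (beta-lactamase reporter under the antioxidant response element), plated 5 hours, then exposed to compounds 16 hours at 37 C. LiveBLAzer B/G FRET substrate added for 2 hours at room temperature; fluorescence intensity read.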

Experiment [10] deals with Peroxisome proliferator-activated receptor gamma (Homo sapiens) (UniProt P37231). Put plainly: qHTS assay to identify small molecule antagonists of the peroxisome proliferator-activated receptor gamma (PPARg) signaling pathway (AID 743191; calls by dose curve; note: series mostly up to about 63 µM; nearly all actives have a fitted effect of over 30% in size). In a few lines:
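GeneBLAzer PPARg UAS-bla HEK293H cells, 5 h post-plating, exposed to compounds 17 h at 37C. LiveBLAzer B/G FRET substrate added for 1 h at room temperature; beta-lactamase reporter read by fluorescence intensity.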

Results filed as inconclusive are left out. The source holds several records for some structures; these can differ, active in one and inactive in another. Activity calls are given as the source filed them. Unless noted, calls come from the whole dose curve; as a rule, active = well fitted curve in the direction sought with a large enough effect in the repeat runs; inconclusive = weak or mixed curves; inactive = no such curve, though single readings can be large; an effect the other way counts as inactive or inconclusive.

Aryl hydrocarbon receptor (Homo sapiens), sequence (P35869 whole entry, looked up): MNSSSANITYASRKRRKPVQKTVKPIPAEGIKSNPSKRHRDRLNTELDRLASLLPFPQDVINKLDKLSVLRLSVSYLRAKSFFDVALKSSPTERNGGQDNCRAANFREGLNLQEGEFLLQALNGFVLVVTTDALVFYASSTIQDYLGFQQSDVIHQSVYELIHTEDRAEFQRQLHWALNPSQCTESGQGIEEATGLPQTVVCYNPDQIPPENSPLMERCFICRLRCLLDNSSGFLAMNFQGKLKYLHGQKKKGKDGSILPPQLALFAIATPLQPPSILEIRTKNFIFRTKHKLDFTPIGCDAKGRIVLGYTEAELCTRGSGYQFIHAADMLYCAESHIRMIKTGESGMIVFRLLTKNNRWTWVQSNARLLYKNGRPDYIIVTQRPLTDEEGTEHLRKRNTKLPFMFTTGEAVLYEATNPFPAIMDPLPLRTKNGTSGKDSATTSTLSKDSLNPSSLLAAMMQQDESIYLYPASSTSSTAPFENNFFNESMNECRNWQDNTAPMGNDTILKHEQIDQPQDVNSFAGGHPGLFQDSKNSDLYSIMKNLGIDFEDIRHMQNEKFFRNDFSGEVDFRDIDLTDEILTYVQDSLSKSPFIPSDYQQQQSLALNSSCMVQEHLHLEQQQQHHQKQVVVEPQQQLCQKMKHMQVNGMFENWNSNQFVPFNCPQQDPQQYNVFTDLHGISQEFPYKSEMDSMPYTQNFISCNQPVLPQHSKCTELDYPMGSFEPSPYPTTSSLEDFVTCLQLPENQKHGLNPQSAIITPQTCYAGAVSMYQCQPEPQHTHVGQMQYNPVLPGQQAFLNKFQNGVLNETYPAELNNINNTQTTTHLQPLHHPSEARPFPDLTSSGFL
Peroxisome proliferator-activated receptor gamma (Homo sapiens), sequence (P37231 whole entry, looked up): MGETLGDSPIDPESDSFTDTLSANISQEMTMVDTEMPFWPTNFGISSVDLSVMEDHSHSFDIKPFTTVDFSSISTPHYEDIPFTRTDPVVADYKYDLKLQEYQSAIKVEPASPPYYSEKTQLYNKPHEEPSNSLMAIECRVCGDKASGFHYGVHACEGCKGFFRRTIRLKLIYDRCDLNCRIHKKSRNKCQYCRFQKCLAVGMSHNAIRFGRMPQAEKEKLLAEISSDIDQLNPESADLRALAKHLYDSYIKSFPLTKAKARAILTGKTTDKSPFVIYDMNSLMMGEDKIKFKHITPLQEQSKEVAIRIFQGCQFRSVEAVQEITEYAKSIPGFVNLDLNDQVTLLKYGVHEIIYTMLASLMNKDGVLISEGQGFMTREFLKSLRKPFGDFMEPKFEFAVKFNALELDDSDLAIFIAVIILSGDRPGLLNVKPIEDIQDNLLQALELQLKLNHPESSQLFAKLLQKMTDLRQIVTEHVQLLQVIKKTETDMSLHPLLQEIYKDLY

`Cc1ncc(CO)c(C=O)c1O`: the Potency entry in experiment [1], in experiment [2], in experiment [3], in experiment [4], in experiment [5] and in experiment [6] was “inactive” throughout. Also, in [7], the Potency result is “inactive”.

In the case of `O=[N+]([O-])c1cccc(S(=O)(=O)O)c1`, the Potency result in [1], in experiment [2], in experiment [3], in experiment [4], in experiment [5] and in experiment [6] was “inactive” in each case. The Potency entry in experiment [7] and in [8] was “inactive” each time.

On to `COc1ccc(C)cc1[N+](=O)[O-]`, for which the Potency result in experiment [1], in [2], in experiment [3], in [4], in [5] and in [6] was “inactive” in each case. The Potency result in experiment [7] and in experiment [8] was “inactive” in each case.

On to `CC(C)(C)Cl`, for which the Potency entry in experiment [1], in [2], in experiment [3], in experiment [4], in experiment [5] and in [9] was “inactive” throughout. Moreover, the Potency entry in [6], in experiment [7] and in experiment [8] was “inactive” in each case.

On to `O=S(=O)(Oc1ccc(Cl)cc1)c1ccccc1`, for which the Potency result in experiment [1], in [2], in experiment [3], in [4], in experiment [5] and in experiment [9] was “inactive” each time. In addition, the Potency result in [6], in experiment [7] and in [8] was “inactive” each time.

On to `CCO[Si](CCCCl)(OCC)OCC`, for which the Potency result in [1], in [2], in [3], in experiment [4], in experiment [5] and in experiment [9] was “inactive” throughout. Moreover, the Potency entry in experiment [6], in experiment [7] and in [8] was “inactive” each time.

As to `CC1=CC=C(C(C)C)CC1`, the Potency result in [1], in [2], in experiment [3], in [4], in experiment [9] and in [6] was “inactive” each time. Moreover, the Potency entry in [7] and in [8] was “inactive” in each case.

Take `CCCCCCCCCCCCN1CCCCCC1=O`: the Potency entry in experiment [1], in experiment [2], in [3], in [4], in experiment [5] and in experiment [6] was “inactive” throughout.

As to `O=[N+]([O-])c1ccc2[nH]ncc2c1`, the Potency entry in experiment [1], in experiment [2], in experiment [3], in [4], in experiment [5] and in experiment [9] was “inactive” throughout. The Potency entry in experiment [6], in experiment [7] and in experiment [8] was “inactive” each time.

For the compound `CCCCC(CC)CN1C(=O)C2C3C=CC(C3)C2C1=O` (centres undefined), the Potency in experiment [1] is 54.5 µM (active). Moreover, the Potency result in [2], in experiment [3], in [4], in experiment [5], in experiment [9] and in experiment [6] was “inactive” throughout. Besides, the Potency result in experiment [7] and in experiment [8] was “inactive” each time.

On to `CN(Cc1ccc(C(C)(C)C)cc1)Cc1cccc2ccccc12`, for which the Potency result in experiment [1], in experiment [2], in experiment [3], in [4], in experiment [9] and in experiment [6] was “inactive” throughout. Also, the Potency entry in experiment [7] and in experiment [8] was “inactive” each time.

On to `O=C(O)CC(=O)C(=O)O`, for which the Potency result in [1], in [2], in experiment [3], in experiment [4], in experiment [5] and in experiment [9] was “inactive” in each case. Further, the Potency result in experiment [6], in [7] and in [8] was “inactive” in each case.

As for `NCC(=O)CCC(=O)O`, the Potency entry in [1], in experiment [2], in experiment [3], in experiment [4], in experiment [5] and in [6] was “inactive” in each case. Also, the Potency result in experiment [7] and in experiment [8] was “inactive” in each case.

Turning to `CCOC(=O)C(F)(F)F`, the Potency entry in experiment [1], in experiment [2], in [3], in experiment [4], in experiment [5] and in experiment [6] was “inactive” throughout. Also, the Potency result in experiment [7] and in experiment [8] was “inactive” each time.

Consider `C[C@@H]1C[C@H]2O[C@@]3(O[C@@H]2C(C)(C)O)[C@H](O)[C@@]2(C)[C@@H]4CC[C@H]5C(C)(C)[C@@H](O[C@@H]6OC[C@@H](O)[C@H](O)[C@H]6O)CC[C@@]56C[C@@]46CC[C@]2(C)[C@@H]13`, for which the Potency entry in [1], in [2], in experiment [3], in experiment [4], in experiment [5] and in [6] was “inactive” in each case. Also, the Potency result in experiment [7] and in [8] was “inactive” in each case.

For `CCCCCCCCCCCCCCCCOS(=O)(=O)O`, the Potency result in experiment [1], in experiment [2], in experiment [3], in experiment [4], in [5] and in experiment [7] was “inactive” throughout.

Take `COC(C)(C)CCO`: the Potency result in experiment [1], in experiment [2], in experiment [3], in experiment [4], in [5] and in experiment [9] was “inactive” each time. For the same compound, the Potency entry in experiment [6], in [7] and in experiment [8] was “inactive” each time.

As for `O=CC1CC=CCC1` (centres undefined), the Potency result in [1], in experiment [2], in experiment [3], in experiment [4], in experiment [5] and in experiment [9] was “inactive” throughout. The Potency result in experiment [6], in experiment [7] and in experiment [8] was “inactive” in each case.

`COc1ccc(C(=O)N2CCN(CC(=O)N3CCOCC3)CC2)cc1`: the Potency result in [1], in [2], in experiment [3], in [4], in experiment [5] and in [9] was “inactive” throughout. In addition, the Potency result in experiment [6] and in [8] was “inactive” throughout.

With `C=C(C)C(=O)OCCO`, the Potency entry in experiment [1], in experiment [2], in experiment [3], in experiment [4], in [5] and in experiment [6] was “inactive” each time. Besides, the Potency entry in experiment [7] and in [8] was “inactive” each time.

For `CCCCc1nc2cccnc2n1Cc1ccc(-c2ccccc2-c2nnn[nH]2)cc1`, the Potency in experiment [1] was 54.5 µM (active); in experiment [4], 5.49 µM (active). The Potency result in [2], in experiment [3], in [5], in experiment [6] and in experiment [7] was “inactive” throughout.

As for `COc1cc(Cl)c(OC)cc1N`, the Potency entry in [1], in experiment [3], in experiment [10], in experiment [5], in [6] and in [7] was “inactive” throughout. Moreover, the Potency result in [8] is “inactive”. Besides, the Potency in [2] is 30.6 µM (active).

As for `OCCNCc1ccccc1`, the Potency entry in experiment [1], in [2], in experiment [3], in experiment [10], in experiment [5] and in [9] was “inactive” in each case. Also, the Potency entry in experiment [6], in experiment [7] and in experiment [8] was “inactive” each time.

As for `CCOC(=O)c1cccnc1`, the Potency entry in [1], in [2], in [3], in experiment [5], in experiment [9] and in experiment [6] was “inactive” each time. For the same compound, in experiment [8], the Potency entry is “inactive”.

As to `CCOC(=O)C1=C[C@]2(CC)CCCN3CCc4c(n1c1ccccc41)[C@@H]32`, the Potency entry in [1], in [3], in experiment [10], in experiment [5], in experiment [9] and in experiment [6] was “inactive” throughout. In addition, the Potency entry in experiment [7] was “inactive”. For the same compound, in [2], the Potency was 11.9 µM (active) and inactive.

On to `CCCCCCCCCOS(=O)(=O)O`, for which the Potency entry in experiment [1], in experiment [2], in experiment [3], in experiment [4], in [6] and in [7] was “inactive” in each case. Also, the Potency result in experiment [8] is “inactive”.

For `C=C1C(=C/C=C2\CCC[C@]3(C)[C@@H]([C@H](C)/C=C/[C@@H](O)C4CC4)CC[C@@H]23)C[C@@H](O)C[C@@H]1O`, the Potency result in experiment [1], in [2] and in experiment [3] was “inactive” in each case. Besides, the Potency in experiment [5] was 26.6 µM (active); in [9] it was 2.66 µM (active).
